Shiga inhibitor: inhibitors of Shiga toxin in Vero cells. inhibition, % at 38.7 µM. Vero cells, Shiga toxin protein synthesis inhibition reporter. hit rate 9.2% among 290,000; in the data active = inhibition mostly above about 28%, no sharp cut-off; inactive = mostly below about 43%; also: 0% is about no effect
CHX counter: counter-screen hit for Shiga toxin inhibitors, cycloheximide; hit rate 12% among 300,000; cell reporter, cycloheximide protein synthesis inhibition counterscreen; max response, %; in the data active = max response mostly above about 13%, no sharp cut-off; inactive = mostly below about 14%; also: read at 38.3 µM for the half of the compounds with a filed dose; 0% is about no effect
Sm TGR block: inhibitors of Schistosoma mansoni thioredoxin glutathione reductase; Q962Y6; purified TGR, DTNB reduction, TNB absorbance 405 nm; Potency, µM (top dose mostly 114 µM), without a hit: top-dose activity change, negative = inhibition, hits mostly inhibitors; hit rate 3% among 360,000; AID 485364; active = well fitted inhibition curve with a large enough effect; inconclusive = small, poorly fitted or top-dose-only effect; inactive = no such curve, though single readings can be large or run the other way; also: potency is read from the fitted curve at half-maximal effect; % is scaled to controls: 0 for no effect and ±100 for the full control effect; nearly all actives have a fitted effect of over 60% in size
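Kinetic colorimetric format: TGR-catalysed, NADPH-driven DTNB reduction monitored via TNB absorbance. Enzyme dispensed at 20 nM; compound exposure 15 min at room temperature before reaction start.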
FMDV antiviral: blocks foot and mouth disease virus | hit rate 1.2% among 410,000 | FMDV antiviral cell-based qHTS | Potency, µM (series often up to 57.9 µM), without a hit: top-dose activity change, negative = inhibition, most hits filed as inhibitors; calls by dose curve; tested in HEK293T cells; also: read-out not given here; potency is read from the fitted curve at half-maximal effect; % is scaled to controls: 0 for no effect and ±100 for the full control effect; nearly all actives have a fitted effect of over 45% in size
* marks the source's active call; other numbers are inactive results; ? = inconclusive; . = not tested or not shown; [ ] = dose if it differs, or a comment. Sampled rows, rich in hits. Any-hit rate of the full collection: about 12%.

SMILES	Shiga inhibitor	CHX counter	Sm TGR block	FMDV antiviral
NC(=O)COc1ccc(/C=C2\C(=O)ON=C2c2ccccc2)cc1	.	.	?	25µM*
Cc1ccc(S(=O)(=O)C(CNC(=O)COc2ccc(Cl)cc2)c2ccco2)cc1 (stereo unspecified)	.	.	?	-19%
COc1ccc(NC(=O)CSc2ccccc2)c(OC)c1	83*	43*	-16%	75%
CCC(C)(C)C1CCC2(CC1)NC(=S)N(c1ccccc1)N2 (stereo unspecified)	98*	35*	-6%	41%
CCCCC(=O)Nc1ccc(C(=O)NCCc2ccc(S(N)(=O)=O)cc2)cc1	32	-2	?	-6%
CCOC(=O)C(=O)Nc1ccc(F)cc1	22	4	-9%	11%
CCOC(=O)c1cc(S(=O)(=O)NCc2ccc(OC)cc2)[nH]n1	.	.	6%	9%
Cn1nnnc1Sc1ncnc2scc(-c3ccccc3)c12	4	2	1%	22µM*
O=C(CSc1nc(C2CC2)nc2ccccc12)Nc1ccccc1N1CCOCC1	13	-2	.	25µM*
Cc1nc(Sc2nnnn2C)c2c3c(sc2n1)CCC3	-18	-1	-5%[11.4 µM]	?
CCOCC(=O)Nc1ccc(-c2cn3cccnc3n2)cc1	5	16	0%	14%
Cc1ccc(/C=C/c2ccc3cccc(O)c3n2)s1	95*	58*	-2%	21%
Cc1ccc(-c2nn(-c3ccccc3)cc2C(=O)O)o1	7	0	20µM*	.
Cc1cccc(NC(=O)CCS(=O)(=O)c2ccccc2)c1	47*	30*	84%	55%
Cc1ccc(OCCNC(=O)c2ccc(C)cc2)cc1	79*	46*	14%	52%
CCc1nnc(NS(=O)(=O)c2ccc(NC(=S)NC(=O)/C=C/c3ccc(F)cc3)cc2)s1	-10	-3	?	?
CCC(CC)C(=O)Nc1cccc(C(=O)Nc2nccs2)c1	-12	3	0%	-28%
Cc1cc2ccc3ccccc3c2cc1CN(C)C	60*	33*	-5%	0%
COc1ccc(NC(=O)c2cc(-c3ccccc3O)n[nH]2)cc1Cl	51*	12	0%	7%
CCc1nnc(NC(=O)CSCc2cc(=O)c3ccc(C)cc3[nH]2)s1	.	.	-6%	-4%
O=C(Nc1ccc2c(c1)OCO2)Nc1ccc(Br)cn1	83*	37*	-10%	74%
COc1cccc(N2CCN(C(=O)C3Cc4ccccc4N3C(C)=O)CC2)c1 (stereo unspecified)	.	.	-6%	-5%
COc1ccc(C(=O)Nc2ccc3c(c2)CCCN3C(=O)c2cccs2)c(OC)c1	-1	12	10%	?
COc1ccc(NC(C)=O)cc1S(=O)(=O)Nc1ccc2c(c1)OCCO2	17	24*	.	10%
CCC(=O)N1CCCC(C(=O)c2ccc(-c3ccccc3)cc2)C1 (stereo unspecified)	47	13*	-8%	-12%
SMILES	Shiga inhibitor	CHX counter	Sm TGR block	FMDV antiviral
CCOC(=O)CCSc1nc(C)c2cc(OC)ccc2n1	80*	51*	5%	.
C=CC1=C(C)/C(=C/c2[nH]c(Cc3[nH]c(/C=C4\NC(=O)C(C)=C4C=C)c(C)c3CCC(=O)O)c(CCC(=O)O)c2C)NC1=O	.	.	.	8%
O=C(COC(=O)CNC(=O)c1ccc(Cl)cc1Cl)NCC1CCCO1 (stereo unspecified)	.	.	9%	19%
Nc1ccccc1N=Nc1ccccc1N	51*	44*	23%	26%
Cc1ccc2c(CN3CC(C)CC(C)C3)cc(=O)oc2c1C (stereo unspecified)	7	6	2%	10%
O=C1NC(=S)N(c2ccc(F)cc2)C(=O)/C1=C/c1ccccc1O	37	12*	?	?
Cc1cc(C)cc(NC(=O)Cn2c(=O)n(C(C)C)c(=O)c3oc4ccccc4c32)c1	.	.	2%	-21%
CCc1nn(CC(=O)NCCc2ccc(Cl)cc2)c(=O)c2cc3c(OC)cccc3n12	.	.	-3%	-20%
Cc1ccc(-c2nnc(SCCC(=O)N3CCOCC3)o2)cc1	52	32*	-11%	1%
COc1ccc(Cn2c(C(=O)O)c(CNCCc3ccco3)c3ccc(OC)cc32)cc1	.	.	45µM*	11%
CCOC(=O)c1ccc(NS(=O)(=O)c2ccc3c(c2)CCN3C(=O)CC)cc1	.	.	-27%	8%
CCNC(=O)Oc1ccc(-c2csnn2)cc1	17	7	56%	32µM*
CC(=Nc1ccc(C)cc1C)c1sc2ccccc2c1O	119*	37*	48%	-24%
CC(=O)N1[C@H](Cc2ccccc2)C=C[C@]1(C)C(=O)NCc1ccc(C)o1	22	20	8.9µM*	-6%
COc1ccc(CNC(=O)C2CCC(=O)N(CC3CCCCC3)C2)cc1 (stereo unspecified)	-15	-5	0%	7%
CC(C)CNC(=O)C1CCN(Cc2ccc(OCc3ccccc3)cc2)CC1	79*	27*	-14%	13%
CCOc1ccc(C(=O)c2cn(CC(=O)Nc3ccc(C)c(C)c3)c3ccc(OCC)cc3c2=O)cc1	.	.	1%	0%
Cc1ccc(S(=O)(=O)Cc2ccc(C(=O)N3CCN(c4ccccn4)CC3)o2)cc1	-7	-6	?	0%
COc1ccc(C(=O)N/N=C/c2ccccc2OC(=O)c2ccccc2)cc1	41*	33*	-1%	61%
Oc1ccccc1C(Nc1nccs1)c1ccc2cccnc2c1O (stereo unspecified)	5	0	1.3µM*	-14%
CCOC(=O)C1CCN(C(=O)C2CCN(C3=NS(=O)(=O)C(c4ccc(C)c(C)c4)=C3C)CC2)CC1	.	.	11%	0%
Cc1ccc2oc(=O)c3cnn(CC(=O)N(C)c4ccc(F)cc4)c3c2c1	.	.	-2%	-12%
C=CCOC(=O)/C(=C/c1ccco1)NC(=O)/C=C/c1ccccc1	13	-2	40µM*	8%
O=C(CSc1nnc(-c2ccncc2)o1)Nc1ccccc1Cl	4	10	-9%	7%
O=C(Nc1cnc2ccccn2c1=O)c1ccc(F)cc1	58*	33*	3%	0%
SMILES	Shiga inhibitor	CHX counter	Sm TGR block	FMDV antiviral
COc1ccccc1CNC(=O)C(=O)NCC1CCCO1 (stereo unspecified)	62*	24*	1%	45%
CCc1ccccc1NC(=O)Nc1ccc2c(c1)OCO2	27	35*	.	21%
Cc1ccc(C(=O)N2CCc3ccccc32)o1	98*	57*	-6%	-17%
N#Cc1ccsc1NC(=O)c1ccc2ncsc2c1	.	.	.	27%
COc1ccc(Nc2nc(-c3cccs3)cs2)cc1	42*	41*	-10%	86%
Cc1ccc(OCCNC(=O)c2ccccc2O)cc1	33	12*	-1%	7%
NC(=O)C1CCCN(C(=O)CCc2nnc(C3(c4ccc(Cl)cc4)CCC3)o2)C1 (stereo unspecified)	11	2	3%	4%
O=c1c(C(c2ccccc2)c2c(O)nc3n(c2=O)CCS3)c(O)nc2n1CCS2	-4	-3	1.8µM*	-11%
CNC(=O)COC(=O)c1ccccc1C(=O)c1ccc(Cl)c([N+](=O)[O-])c1	41	33*	35µM*	?
Cc1c(C(=O)NCc2ccccn2)sc2nc(-c3ccccc3)cn12	20*	29*	9%	19%

Assay outcomes (PubChem)
